Bioassay records: PubChem BioAssay, National Center for Advancing Translational Sciences (NCATS)
In the library only some 9% were active in any assay of this set; here they are far more common.
HTT ATP protect = qHTS Multiplex Assay to Identify Dual Action Probes in a Cell Model of Huntington: Cytoprotection (ATP); PC12 HTT-Q103 induced, cytoprotection, ATP luminescence, 40 h; Potency, µM (doses to about 56.4 µM), actives largely listed as activators; hit rate 0.14% among 230,000; AID 1471, 2008; also: nearly all actives have a fitted effect of over 45% in size
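Quantitative HTS on tebufenozide-induced (100 nM) PC12 cells expressing HTTQ103 exon 1–GFP; compounds tested as a concentration series; survival measured via cellular ATP.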
HttQ103 aggreg = qHTS Multiplex Assay to Identify Dual Action Probes in a Cell Model of Huntington: Aggregate Formation (GFP); hit rate 1.1% among 220,000; Potency, µM (doses to about 46.1 µM), usual class: inhibitors; PC12 HttQ103-GFP aggregates, Acumen cytometry, 40 h; AID 1688, 2009; also: nearly all actives have a fitted effect of over 60% in size
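PC12/HTTQ103-GFP, ecdysone-inducible; teb 100 nM; cpd qHTS titration; GFP aggregates read on laser cytometer, Ex 488/Em 500-530 nm.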
ALDH1A1 inh = qHTS Assay for Inhibitors of Aldehyde Dehydrogenase 1 (ALDH1A1) | Aldehyde dehydrogenase 1A1 (Homo sapiens), P00352 | Purified ALDH1A1, NADH fluorescence, propionaldehyde substrate | Potency, µM (top dose mostly 75.3 µM), most hits filed as inhibitors | hit rate 7.3% among 220,000 | AID 1030, 2008; active = well fitted inhibition curve with a large enough effect, not every such curve was filed as active; inconclusive = small, poorly fitted or top-dose-only effect, or another doubt; inactive = no such curve, though single readings can be large or run the other way
LMNA splice mod = qHTS Assay for Modulators of Lamin A Splicing | HeLa LMNA splicing GFP/RFP minigene ratio, 48 h | Potency, µM (titrated, usually from 46.1 µM), usual class: inhibitors | hit rate 0.01% among 200,000 | AID 1487, 2009; active = well fitted inhibition curve with a large enough effect in the signal ratio, with a control signal flat, not every such curve was filed as active; inconclusive = small, poorly fitted or top-dose-only effect, or effect the other way, or a change in a side signal; the % refers to the signal ratio
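S3 HeLa cells stably expressing lamin A-EGFP splicing minigene plus DsRed2, 600 cells/well, 48 h compound exposure at 37C. Laser-scanning cytometry; analysed as GFP (500-530 nm)/RFP (575-640 nm) total intensity ratio; 0.5% DMSO vehicle.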
HPGD block = qHTS Assay for Inhibitors of HPGD (15-Hydroxyprostaglandin Dehydrogenase); purified HPGD, NADH fluorescence kinetic, PGE2 substrate; hit rate 4.3% among 150,000; Potency, µM, hits mostly inhibitors; active = well fitted inhibition curve with a large enough effect, not every such curve was filed as active; inconclusive = small, poorly fitted or top-dose-only effect, or another doubt; inactive = no such curve, though single readings can be large or run the other way
Target sequence (P15428 whole entry, looked up): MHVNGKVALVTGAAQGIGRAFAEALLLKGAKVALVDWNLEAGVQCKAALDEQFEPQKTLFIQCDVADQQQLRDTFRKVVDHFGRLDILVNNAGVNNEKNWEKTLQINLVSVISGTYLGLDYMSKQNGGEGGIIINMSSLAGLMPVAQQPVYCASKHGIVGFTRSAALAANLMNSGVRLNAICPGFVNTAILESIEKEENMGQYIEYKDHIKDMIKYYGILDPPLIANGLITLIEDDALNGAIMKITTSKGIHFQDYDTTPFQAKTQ
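NADH formation kinetics: reaction with 30 uM PGE2 and 1 mM NAD+ (final), 20 nM enzyme, Tris-HCl pH 8 with Tween 20, after 15 min compound preincubation at room temperature. Fluorescence change, last versus first of five reads.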
KinaseGlo FLuc = Counterscreen for Luciferase (Kinase-Glo TM) Inhibition; hit rate 0.28% among 200,000; Luciferin 4-monooxygenase (Photuris pensylvanica), Q27757; Kinase-Glo luciferase, ATP luminescence, 8 min; Potency, µM (titrated, usually from 38.3 µM), actives largely listed as inhibitors; also: nearly all actives have a fitted effect of over 60% in size
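Luminescence was the read-out, taken after 8-minute incubation at ambient temperature. Luciferase turned over luciferin with 10 uM ATP in imidazole pH 7.2 buffer containing KCl, MgCl2, Tween 20 and BSA.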
Each line names hits and unclear results; the compound was inactive in the other large screens; ! = not confirmed by another sample. Unless noted, calls follow the shape of the dose curve; as a rule, active = well fitted curve in the direction sought with a large enough effect; inconclusive = small, poorly fitted or top-dose-only effect, or another doubt; inactive = no such curve, though single readings can be large; an effect the other way counts as inactive or inconclusive.

OCCN(Cc1nc(-c2ccc3c(c2)OCO3)no1)Cc1cccs1	ALDH1A1 inh inconclusive, LMNA splice mod inconclusive (no result: HPGD block)
CCOc1ccccc1N(C(=O)Nc1ccc(Cl)cc1)C1=NC(C)CS1 (stereo not given)	none (no result: HPGD block, KinaseGlo FLuc)
O=c1c2cc(Br)ccc2nc(-c2cccc(C(F)(F)F)c2)n1O	HttQ103 aggreg inconclusive
CC(C)N(Cc1cc2ccccc2[nH]c1=O)C(=O)c1ccco1	ALDH1A1 inh 18µM (no result: LMNA splice mod, HPGD block)
O=c1c(Cl)c(Cl)cnn1Cc1nnc(-c2ccc(Cl)cc2)o1	HttQ103 aggreg inconclusive, ALDH1A1 inh 8.91µM, LMNA splice mod inconclusive (no result: HPGD block)
C=CCN=C1NN=C(c2ccc3c(c2)OCCO3)CS1	ALDH1A1 inh 20µM, KinaseGlo FLuc 10µM (no result: HPGD block)
Cc1ccc(C)c2c3c([nH]c12)-c1nonc1CC3	ALDH1A1 inh 22µM
O=c1c2ccccc2nnn1CSc1nnc(C2COc3ccccc3O2)n1-c1ccccc1 (stereo not given)	LMNA splice mod inconclusive
CCn1c(C)nc2cc(C(=O)N/N=C/c3ccc(O)c(O)c3O)ccc21	ALDH1A1 inh 1.4µM (no result: LMNA splice mod, HPGD block)
C#CCNC(=O)C1=C[C@H](c2ccc3c(c2)OCO3)C[C@H](OCc2ccc(CO)cc2)O1	ALDH1A1 inh 28.2µM (no result: LMNA splice mod, HPGD block, KinaseGlo FLuc)
CC/C(=N\NC(=O)CNC(=O)/C=C/c1ccco1)c1ccccc1	ALDH1A1 inh 14.1µM
CC(C)CNS(=O)(=O)c1ccc(CCC(=O)NCC2CCCO2)cc1 (stereo not given)	LMNA splice mod inconclusive
COCCn1c(=O)c(-c2ccccc2)nc2cncnc21	ALDH1A1 inh inconclusive (no result: HttQ103 aggreg, HPGD block, KinaseGlo FLuc)
COc1ccc(OC)c(/C=C/C(=O)N2CCCc3ccccc32)c1	ALDH1A1 inh inconclusive (no result: LMNA splice mod, HPGD block)
CC(=O)N(Cc1ccco1)C1(C(=O)NC2CCCC2)CCCCC1	none
O=CN(Cc1ccco1)C1(C(=O)NC2CCCCC2)CCCCC1	ALDH1A1 inh 14µM
CC(=O)Nc1cccc(NC(=O)Cc2nc(-c3ccccc3)sc2-c2ccc(C)cc2)c1	none
CC1CN(CC(O)COC(c2ccccc2)c2ccccc2)CC(C)O1 (stereo not given)	ALDH1A1 inh 25µM
O=[N+]([O-])c1ccc(NCCO)c(OCCO)c1	none (no result: HttQ103 aggreg, LMNA splice mod, KinaseGlo FLuc)
CC1=C(/C=C/C(C)=C/C=C/C(C)=C/CO)C(C)(C)CCC1	HTT ATP protect 10µM!, ALDH1A1 inh 25.1µM! (no result: LMNA splice mod)
CC1=CN2C(=N)/C(=C/c3ccc([N+](=O)[O-])o3)C(=O)N=C2S1	HttQ103 aggreg inconclusive, ALDH1A1 inh 3.5µM, LMNA splice mod inconclusive
O=C(/C=C/c1ccco1)N1CCCC(c2ccccc2)C1 (stereo not given)	ALDH1A1 inh 10µM, LMNA splice mod inconclusive (no result: HPGD block)
COCCCNc1nc2ccccc2nc1NS(=O)(=O)c1ccc(C)cc1	none (no result: ALDH1A1 inh, LMNA splice mod, HPGD block, KinaseGlo FLuc)
O=C(O)CCC(=O)NCC1OCCc2ccccc21 (stereo not given)	none
COC(=O)CN1C(=O)C(O)(CC(=O)c2ccc(Cl)cc2)c2ccccc21 (stereo not given)	ALDH1A1 inh 0.22µM
COc1ccc(CCN2C(=S)N(C)C(=O)C2CC(=O)Nc2ccc(F)cc2)cc1 (stereo not given)	ALDH1A1 inh 1.26µM, LMNA splice mod inconclusive (no result: HPGD block, KinaseGlo FLuc)
COC(=O)CNC(c1ccccc1)c1cc(Br)ccc1NC(=O)CCN1CCOCC1 (stereo not given)	LMNA splice mod inconclusive, HPGD block inconclusive
Cc1ccc(OCC(=O)Nc2cccc(C)n2)c(C)c1	none
O=C(CCNc1ccc(Br)cc1)c1cccc([N+](=O)[O-])c1	ALDH1A1 inh 0.63µM, LMNA splice mod inconclusive (no result: HPGD block)
